Most compounds without a hit are left out; they make up all but 8% or so of the library.
HT1080 IDH1KD tx – toxicity to HT-1080 IDH1 knockdown cells (counter line); AID 686971; Potency, µM (top dose mostly 46.1 µM), for the others: at the highest dose activity, negative = toxicity, usual class: cytotoxic; HT-1080 IDH1 knockdown viability, ATP luminescence, 48 h; 360,000 compounds, 2% hits;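 further: 0% = DMSO wells and -100% = cell-free medium wells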
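Viability of IDH1-knockdown HT-1080 fibrosarcoma cells was assessed by CellTiter-Glo after 48 h at 37 °C with titrated compound; concentration-effect curves were classified by fit quality and response size.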
KB-3-1 cytotox – KB-3-1 parental cell cytotoxicity. KB-3-1 viability, CellTiter-Glo ATP luminescence, 72 h. Potency, µM (series often up to 46.1 µM), most hits filed as cytotoxic. 400,000 compounds, 1.4% hits; further: on the % scale 0 is the no-effect control and ±100 the full control effect; nearly all actives have a fitted effect of over 60% in size
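Multi-concentration cytotoxicity screen in KB-3-1 cells grown in DMEM lacking phenol red with 10% FBS. After 72 h at 37 °C with compound, ATP-dependent luminescence was recorded.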
SW480 rerep – inducers of DNA re-replication in SW480 colon cancer cells | SW480 DNA re-replication, Hoechst DNA content imaging, 48 h | Potency, µM (series often up to 46.1 µM), for the others: at the top dose re-replication activation, most hits filed as activators | 340,000 compounds, 1.8% hits | AID 624297; further: % of control where 0% means no effect; nearly all actives have a fitted effect of over 55% in size
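DNA re-replication was detected as more nuclei of elevated Hoechst intensity after 48 hr exposure to compound (23 nL pinned per well of 250 cells).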
MCF10A rerep – DNA re-replication induction in MCF 10a cells | 350,000 compounds, 2.9% hits | AID 624296 | Potency, µM (top dose mostly 46.1 µM), for the others: top-dose activity, positive = re-replication, hits mostly activators | MCF 10A DNA re-replication, Hoechst nuclear intensity, 48 h; further: % of control where 0% means no effect; nearly all actives have a fitted effect of over 50% in size
KB-V1 MDR tox – kills drug-selected multidrug resistant KB-V1 cells | KB-V1 MDR cells viability, CellTiter-Glo, 72 h | Potency, µM (titrated, usually from 46.1 µM), most hits filed as cytotoxic | 400,000 compounds, 3.4% hits | AID 1347076; further: on the % scale 0 is the no-effect control and ±100 the full control effect; nearly all actives have a fitted effect of over 60% in size
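Potencies derive from concentration-effect curves fitted to normalized luminescence (CellTiter-Glo) of KB-V1 cells treated for 72 h at 37 degrees C in phenol-red-free DMEM containing 10% FBS.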
HT1080NT lethal – kills 2HG-producing HT-1080-NT fibrosarcoma cells; HT-1080-NT fibrosarcoma viability, CellTiter-Glo ATP luminescence, 48 h; Potency, µM (titrated, usually from 46.1 µM), for inactives: top-dose activity, negative = less viability, most hits filed as cytotoxic; 360,000 compounds, 1.6% hits; AID 686970;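 further: NT is the 2HG producing partner of a matched IDH1 knockdown line; 0% = DMSO-treated cells and -100% = media-only wells without cells; nearly all actives have a fitted effect of over 55% in size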
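HT-1080-NT fibrosarcoma cells (2HG-overproducing), 750 cells/well in RPMI with 5% FBS, dosed after 2 h and incubated 48 h at 37C. CellTiter-Glo luminescence normalized to DMSO and no-cell wells; concentration-response curves fitted and classed.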
Starred values were filed as active, the others as inactive; i = inactive; ? = inconclusive; / = no result given; ! = not confirmed by another sample. The call rests on the fitted dose curve; in most records, active means well fitted curve in the direction sought with a large enough effect; inconclusive means small, poorly fitted or top-dose-only effect, or another doubt; inactive means no such curve, though single readings can be large; an effect the other way counts as inactive or inconclusive. Potency means the concentration at half of the fitted maximal effect.

SMILES	HT1080 IDH1KD tx	KB-3-1 cytotox	SW480 rerep	MCF10A rerep	KB-V1 MDR tox	HT1080NT lethal
COc1ccccc1N=Cc1c(C)c(C#N)c2[nH]c3ccccc3n2c1=O	-3%	i	-2%	?	i	-1%
CCCN(CCC)S(=O)(=O)c1ccc(C(=O)N2CCCc3ccccc32)cc1	3%	?	?	23µM*	?	4%
Cc1ccc(S(=O)(=O)N2CCOCC2)cc1NC(=O)CNCc1ccccc1Cl	-8%	i	5.2µM*	?	i	-1%
CCCCN(CCCC)C(=O)CN(C)S(=O)(=O)c1ccc2c(c1)n(C)c(=O)c(=O)n2C	10%	i	-5%	-8%	12µM*	8%
Cc1ccc2nc(Nc3nc(CSc4nnc(C)s4)cc(=O)[nH]3)nc(C)c2c1	1%	?	?	1%	23µM*	0%
O=S(=O)(NCC(Nc1ccc(Cl)cc1)c1ccccc1)c1ccc(Cl)cc1 (configuration not stated)	?	?	?	3.3µM*	?	-30%
Cc1[nH]c2ccccc2c(=O)c1C(=O)/C=C/c1ccccc1	?	?	?	12µM*	15µM*	-4%
CCOC(=O)CSc1nc2ccc(NC(=O)c3ccc(Cl)cc3)cc2s1	/	i	/	/	i	/
COc1ccc2c(c1)c(=O)c(C(=O)c1ccccc1)cn2Cc1ccccc1	-1%	i	16µM*	?	i	-2%
O=C1C=CC(=Nc2ccc3c(c2)Cc2cc(F)ccc2-3)O1	2%	/	?	1%	/	-5%
Cc1cccc(/C=C(\c2nc3ccccc3[nH]2)S(=O)(=O)c2ccccc2)c1	9.2µM*	4.1µM*	?	5.8µM*	18µM*	9.2µM*
Cc1c(C)n(CC(O)CNCCO)c2ccccc12 (configuration not stated)	-1%	i	-2%	0%	i	-4%
COc1ccc(S(=O)(=O)Nc2cc3c(C(C)=O)c(C)oc3c3ccccc23)cc1	0.52µM*	2.1µM*	5.2µM*	?	2.1µM*	1.3µM*
Cc1ccc(C(=O)N2CCN(Cc3ccc4c(c3)OCO4)CC2)c(Cl)c1	16µM*	?	0%	7%	i	-10%
CCN(CC(=O)NCc1ccc(F)cc1)CC(=O)NC1CCCC1	-7%	i	?	-14%	i	-5%
O=C(N/N=C/c1ccc[nH]1)c1ccc(COc2cccc3cccnc23)cc1	5.2µM*	2.3µM*	27%	?	i	?
CC1=NN(c2ccc(C(F)(F)F)cn2)C(=O)C1	?	?	?	?	i	-30%
CCNC(=S)NNC(=O)c1cc(-c2cccnc2)nc2ccccc12	-2%	i	-19%	5%	?	-5%
Cn1c(SCc2nnc(-c3ccccc3)o2)nc2ccccc21	5%	i	-2%	-1%	?	1%
Cc1ccc(OCC(O)Cn2c3ccccc3c3ccccc32)cc1 (configuration not stated)	?	i	?	8%	?	?
COc1ccc(NC(=O)c2ccc(NCCCN3CCOCC3)c([N+](=O)[O-])c2)cc1	0%	?	-5%	14%	9.2µM*	4%
O=C1C=CC2(O[C@H](c3ccccc3)[C@@H](c3ccccc3)O2)[C@H](Sc2ccccc2O)C1	3.3µM*	3.3µM*	?	?	?	4.6µM*
CCCCCCCC[n+]1cccc2c3ccccc3ccc21	8.2µM*	?	?	?	i	12µM*
CCCCN(C(=O)c1ccc([N+](=O)[O-])s1)c1c(N)n(CC(C)C)c(=O)[nH]c1=O	-13%	i	13%	10%	i	-6%
